# Assay outcomes as filed in PubChem.
# The list is not random: actives were taken first. Their share in the collection is about 0.87%.
# RECQ1 inh: qHTS Assay for Inhibitors of RecQ-Like Dna Helicase 1 (RECQ1); ATP-dependent DNA helicase Q1 (Homo sapiens), P46063; RECQ1 DNA unwinding, red fluorescence kinetic read; Potency, µM (top dose mostly 57.3 µM), inactives show top-dose activity, negative = inhibition, hits mostly inhibitors; 240,000 tested, 0.54% active; AID 2549, 2010;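 further: plate controls were vehicle for no effect and no enzyme for full effect; nearly all actives have a fitted effect of over 30% in size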
#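 50 nM RECQ1T1 preincubated 15 min with compound in Tris pH 8.0 buffer with MgCl2, DTT, Tween-20 and 2.5 ug/ml poly(dI-dC); started with 200 nM TAMRA/BHQ-2 forked duplex and 2 mM ATP. Unwinding read as fluorescence (525/598 nm), two reads 2 h apart.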
# GCN5L2 inh: qHTS Assay for Inhibitors of GCN5L2; Histone acetyltransferase KAT2A (Homo sapiens), Q92830; Potency, µM (doses to about 58.9 µM), without a hit: top-dose activity change, negative = inhibition, most hits filed as inhibitors; AID 504327, 2011; 390,000 tested, 0.21% active; GCN5L2 HAT assay, ThioGlo1 CoA-SH fluorescence
#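 Titration-based screen in which CoA formation is detected via maleimide probe ThioGlo1 (50uM) turning fluorescent on thiol reaction; substrates H3(1-25) 75uM and acetyl-CoA 70uM, GCN5L2 20nM, 20 min incubation at room temperature.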
# RGS4 inhibitor: Inhibitors of Regulator of G Protein Signaling (RGS) 4: qHTS; AID 504845, 2011; Potency, µM (series often up to 114 µM), for the others: at the highest dose activity change, negative = inhibition, usual class: inhibitors; Transcreener GDP fluorescence polarization, RGS4-accelerated GTP hydrolysis; 390,000 tested, 0.039% active; Regulator of G-protein signaling 4 (Homo sapiens), P49798; further: nearly all actives have a fitted effect of over 75% in size
# Target sequence (P49798 whole entry, looked up): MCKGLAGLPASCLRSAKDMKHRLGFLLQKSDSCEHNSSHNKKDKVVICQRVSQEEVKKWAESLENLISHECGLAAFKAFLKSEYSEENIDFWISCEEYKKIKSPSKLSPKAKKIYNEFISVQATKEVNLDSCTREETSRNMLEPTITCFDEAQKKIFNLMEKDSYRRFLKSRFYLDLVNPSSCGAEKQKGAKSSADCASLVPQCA
#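 MLSMR compounds (23 nl, pin-transferred) preincubated 10 min at room temperature with a 500nM (2x) first reagent, then RGS4 at 900nM (2x) plus Transcreener GDP mix added; fluorescence polarization (620/688 nm) read before and after 90 min at 30 °C.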
# TDP1 block: qHTS Assay for Inhibitors of Tyrosyl-DNA Phosphodiesterase (TDP1); AID 485290, 2010; Tyrosyl-DNA phosphodiesterase 1 (Homo sapiens), Q9NUW8; recombinant TDP1, AlphaScreen DNA substrate cleavage; 350,000 tested, 0.28% active; Potency, µM (highest dose often 130 µM), for the others: at the top dose activity change, negative = inhibition, usual class: inhibitors; further: nearly all actives have a fitted effect of over 40% in size
#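 Here, a 5' biotin and 3' phosphotyrosine-FITC DNA oligonucleotide reports Tdp1 activity: intact substrate bridges AlphaScreen beads, while cleavage leaves a 3' phosphate and drops signal. All incubations at room temperature.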
# APE1 inh-1: qHTS Assay for Inhibitors of the Human Apurinic/apyrimidinic Endonuclease 1 (APE1) | DNA repair nuclease/redox regulator APEX1 (Homo sapiens), P27695 | recombinant APE1, TAMRA/BHQ-2 abasic DNA cleavage fluorescence | Potency, µM (highest dose often 65.8 µM), for the others: top-dose activity change, negative = inhibition, actives largely listed as inhibitors | 350,000 tested, 0.35% active;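 further: plate controls were vehicle for no effect and reference inhibitor for full effect; nearly all actives have a fitted effect of over 55% in size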
# Target sequence (P27695 whole entry, looked up): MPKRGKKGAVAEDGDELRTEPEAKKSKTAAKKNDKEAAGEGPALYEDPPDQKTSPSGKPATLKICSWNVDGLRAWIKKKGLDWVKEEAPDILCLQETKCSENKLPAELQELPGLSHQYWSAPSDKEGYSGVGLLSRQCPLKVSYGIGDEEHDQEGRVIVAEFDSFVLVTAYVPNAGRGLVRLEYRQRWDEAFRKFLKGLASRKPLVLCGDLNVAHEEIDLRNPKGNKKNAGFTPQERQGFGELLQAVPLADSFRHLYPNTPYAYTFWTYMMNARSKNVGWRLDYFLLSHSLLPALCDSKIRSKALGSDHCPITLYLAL
#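 0.75 nM APE1 + cpd, 15 min RT; start w/ 50 nM TAMRA/BHQ-2 THF-abasic dsDNA; kinetic fluor 525/598 nm ×3 reads @60 s; Δ(read3−read1); normalized to DMSO and NSC13755 control wells.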
# BLM inh: qHTS Assay for Inhibitors of Bloom's syndrome helicase (BLM); RecQ-like DNA helicase BLM (Homo sapiens), P54132; recombinant BLM DNA unwinding, fluorescence dequenching; Potency, µM (highest dose often 56.1 µM), for inactives: top-dose activity change, negative = inhibition, hits mostly inhibitors; 350,000 tested, 0.2% active;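 further: plate controls were vehicle for no effect and no enzyme for full effect; nearly all actives have a fitted effect of over 35% in size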
# APE1 dye cs: Counterscreen for APE1 Inhibitors: Fluorescent Dye Displacement Assay; shares compounds with APE1 inh-1; DNA fluorescent dye displacement counterscreen, fluorescence; Potency, µM (highest dose often 28.5 µM), without a hit: at the highest dose activity change, negative = inhibition, hits mostly inhibitors; 480 tested, 7% active; AID 2564, 2010;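 further: loss of thiazole orange fluorescence as the dye is displaced from duplex DNA; 0% = ThO with dsDNA and no compound and -100% = ThO without dsDNA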
# EndoIV counter: Counterscreen for APE1 Inhibitors: qHTS Assay for Inhibitors of Endonuclease IV | shares compounds with APE1 inh-1 | E. coli Endo IV, fluorogenic AP-site DNA cleavage | Potency, µM (titrated, usually from 27.1 µM), without a hit: at the highest dose activity change, negative = inhibition, usual class: inhibitors | 560 tested, 4% active;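 further: plate controls were uninhibited enzyme wells for no effect and no enzyme buffer wells for full effect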
# APE1 inh-2: Confirmation qHTS Assay for Inhibitors of the Human Apurinic/apyrimidinic Endonuclease 1 (APE1). shares compounds with APE1 inh-1. purified APE1, fluorogenic abasic-site DNA cleavage. Potency, µM (doses to about 57.1 µM), inactives show at the top dose activity change, negative = inhibition, actives largely listed as inhibitors. 750 tested, 44% active; further: nearly all actives have a fitted effect of over 30% in size
# APE1 FP: qHTS FP-Based Assay for Inhibitors of the Human Apurinic/apyrimidinic Endonuclease 1 (APE1). 480 tested, 7% active. APE1 binding to TAMRA-labelled double-stranded DNA, fluorescence polarization displacement. Potency, µM (doses to about 28.5 µM), for inactives: top-dose activity, negative = inhibition, hits mostly inhibitors. shares compounds with APE1 inh-1
# Numbers without * were called inactive; i = inactive; ? = inconclusive; . = no result shown; ! = a repeat was not active; [ ] = remark or other dose. The call rests on the fitted dose curve; in most records, active means well fitted curve in the direction sought with a large enough effect; inconclusive means small, poorly fitted or top-dose-only effect, or another doubt; inactive means no such curve, though single readings can be large; an effect the other way counts as inactive or inconclusive. Unless noted, on the % scale 0 is the no-effect control and ±100 the full control effect; potency means the concentration at half of the fitted maximal effect.
SMILES,RECQ1 inh,GCN5L2 inh,RGS4 inhibitor,TDP1 block,APE1 inh-1,BLM inh,EndoIV counter,APE1 inh-2,others
COc1cc(O)c2c(c1)C(=O)c1cc(C)cc(O)c1C2=O,0%,-4%,.,10%[56.1 µM],-7%,1%,.,.,
COc1ccccc1-c1nn2c(-c3cc(C)[nH]n3)nnc2s1,.,.,-20%,8%,.,.,.,.,
Cc1ccc(COC(=O)Cc2coc3cc(O)ccc23)cc1,.,-7%,6%,-7%,-20%,-12%,.,.,
COc1ccc(C2C(=O)N(C3CCCCCC3)CC(=O)N2CCC2=CCCCC2)cc1 (stereo not drawn),.,-1%,3%,8%,.,-9%,.,.,
CCCCNc1nc(C)nc2c1nc(-c1ccccc1)n2CCN(C)C,-5%,.,.,7%,?,-3%,.,.,
O=c1c([N+](=O)[O-])c(N2CCCC2)c2ccccc2n1-c1ccccc1,i,-5%,-26%,1%,-2%,-3%,.,.,
O=C(O)C1C2C=CC(C2)C1C(=O)NCc1ccco1 (stereo not drawn),-6%,-18%,11%,-5%,-4%,-3%,.,.,
COc1ccc(-c2coc3cc(O)ccc3c2=O)c(O)c1O,4µM*,?,.,.,3.2µM*,-23%,37%[57.1 µM],-87%,
O=C(O)CC[C@@H](C(=O)O)N1C(=O)c2ccccc2C1=O,-5%,-12%,0%[56.9 µM],-13%[56.1 µM],?,0%,6%,?,APE1 dye cs=-4%;APE1 FP=-2%
COc1ccc(-c2nc3ccc(Cl)cc3c(=O)n2Cc2ccccc2)cc1COc1ccc(NC(C)=O)cc1,.,.,.,0%,.,.,.,.,
Nc1cc([N+](=O)[O-])ccc1N1C(=O)CCCC1=O,i,-2%,-10%,20µM*,?,-16%,.,?,
O=C(O)C1C2C=CC(C2)C1C(=O)NCc1cccs1 (stereo not drawn),i,0%,-13%,45µM*,?,-3%,.,?,
NS(=O)(=O)c1nn2cc(-c3ccccc3)nc2s1,3%,0%,.,11%,-2%,1%,.,.,
COc1cccc(OC)c1C1=Nn2c(nnc2-c2ccccc2C)SC1,i,.,.,11%,-1%,5%,.,.,
Cc1nc(N=Nc2ccc(C(=O)O)cc2)c(COP(=O)(O)O)c(C=O)c1O,-1%,-15%,-22%[56.9 µM],14µM*,?,.,-10%[57.1 µM],14µM*,
Cc1noc(C)c1-c1ccc2ncnc(NCc3cccs3)c2c1,3%,-16%,.,.,14µM*,-9%,-52%[57.1 µM],32µM*,APE1 dye cs=?;APE1 FP=36%[57.1 µM]
CCOC(=O)c1sc2ccc(S(=O)(=O)N3CC(C)CC(C)C3)cc2c1N (stereo not drawn),-1%,0%,-25%,-3%,-3%,-4%,.,.,
COc1ccc2[nH]c(C(=O)O)c(CCN3C(=O)c4cccc([N+](=O)[O-])c4C3=O)c2c1,-7%,0%,-4%,45µM*,?,-28%,.,40µM*,
COc1ccc(C2Nc3ccccc3C(=O)N2Cc2ccccc2)cc1COc1ccccc1OC (stereo not drawn),.,.,.,3%,.,.,.,.,
NC(=O)c1ccc2nc(NC(=O)c3ccc(N)cc3)sc2c1,-22%,-10%,4%,79µM*,-4%,-9%,.,?,
O=C(Nc1nnc(C23CC4CC(CC(C4)C2)C3)s1)c1ccc(N2C(=O)CCC2=O)cc1,-17%,?,-2%,45µM*,10µM*,-3%,.,-23%,
Cc1cc(/C=C2\SC(=S)NC2=O)c(C)n1-c1ccccc1,-8%,-21%,-19%,4%,0%,-21%,.,.,
O=C1c2cccc3c(Cl)ccc(c23)C(=O)N1O,-5%,-1%,-16%,22µM*,?,-1%,-2%,-18%[24.4 µM],APE1 dye cs=-5%;APE1 FP=-102%
Cc1nc(N=Nc2ccc(S(=O)(=O)O)cc2S(=O)(=O)O)c(COP(=O)(O)O)c(C=O)c1O,-3%,?,4%[56.9 µM],20µM*,32µM*!,-4%,-1%[57.1 µM],-6%,
Cc1ccc(-c2cnc(NCc3c(F)cccc3Cl)n2C)cc1,.,-9%,6%,5%,.,-1%,.,.,
O=C1C2C3C=CC(CC3)C2C(=O)N1c1nccs1 (stereo not drawn),22µM*,-16%,-15%,10µM*,6.3µM*,-28%,26%,?,APE1 dye cs=54%;APE1 FP=-45%
Cc1c(P(=S)(c2ccccc2)c2ccccc2)c2ccccc2n1Cc1ccccc1,.,.,.,0%,.,.,.,.,
